Data reported in PubChem BioAssay (Tox21).
Inconclusive results are not listed. Entries that show only a call come without a potency. Active and inactive are the calls of the source. Calls follow the shape of the dose curve; as a rule, active = well fitted activation curve with a large enough effect in the repeat runs; inconclusive = weak or mixed curves; inactive = flat fitted curve, though single readings scatter.

target: Nuclear receptor subfamily 1 group I member 2 (Homo sapiens) (UniProt O75469); assay: Human pregnane X receptor (PXR) activation by small molecules, qHTS assay (AID 1346985); settings: DPX-2 HepG2 CYP3A4-luciferase, 24 h; series mostly up to 38.3 µM; also: nearly all actives have a fitted effect of over 40% in size
Description: National Center for Advancing Translational Sciences [NCATS]
NIH Chemical Genomics Center [NCGC]
U.S. Environmental Protection Agency [EPA]
National Institutes of Environmental Health Sciences [NIEHS]
National Toxicology Program [NTP]
The Pregnane X receptor (PXR), a ligand activated nuclear receptor plays a critical role in the regulation of genes involved in drug metabolism and transporters. Activation of PXR may be involved in the unwanted adverse drug-drug interactions. […] Therefore, identification of compounds with the potential for PXR activation can be of importance in improving the efficacy of drugs with less toxicity and avoiding drug-drug interactions.
DPX-2 (Puracyp, Inc.) cell lines, used for screening against human PXR activation has HepG2 cells co-transfected with a PXR response element and a luciferase construct containing CYP3A4 promoter. Increase in luciferase activity can be used to identify the compounds that activate the PXR pathway.
DPX-2 cells were dispensed at 2,000 cells per well in 5uL of assay medium into white, solid-bottom 1536-well plates using a Multidrop Combi dispenser (Thermo Scientific). The assay plates were incubated at 37C for 5hr before transferring 23nL of test compounds dissolved in DMSO and positive control via Pintool station (Wako). The assay plates were incubated at 37C for 24hr. Then 5ul One-Glo assay reagent (Promega) was added to each plate by a Flying Reagent Dispenser (FRD, Aurora Discovery) and following 30 min incubation at room temperature, luciferase activity was quantified on a ViewLux plate reader (Perkin Elmer).
Potency is read from the fitted curve at half-maximal effect.

Compound | Potency
O=[n+]1ccn([O-])c2ccccc21 | inactive
CCOC(=O)[C@@H](N)CS | inactive
CC(Oc1ccccc1)C(=O)N[C@@H]1C(=O)N2[C@@H]1SC(C)(C)[C@@H]2C(=O)O (stereo not given in full) | inactive
Nc1ncnc2c1ncn2CCOCP(=O)(O)O | inactive
CCCCC(=O)N(Cc1ccc(-c2ccccc2-c2nn[nH]n2)cc1)[C@@H](C(=O)O)C(C)C | inactive
CCC[C@@H]1C[C@@H](C(=O)N[C@@H]([C@H]2O[C@H](SC)[C@H](O)[C@@H](O)[C@H]2O)[C@H](C)Cl)N(C)C1 | inactive
CC1C(=O)CC2C3(C)CCC2(C(C)C(=O)O)C(=O)C13 (stereo not given) | inactive
CCCCCc1ccc(C)cc1O | inactive
FC(F)(F)C(F)(F)C(F)(F)C(F)(F)C(F)(F)C(F)(F)F | inactive
CN1c2cc(O)c(N=NC(N)=O)cc2CC1S(=O)(=O)O (stereo not given) | inactive
CC[C@H](C)[C@@H]1NC(=O)[C@H](Cc2ccc(O)cc2)NC(=O)[C@@H](N)CSSC[C@@H](C(=O)N2CCC[C@H]2C(=O)N[C@@H](CC(C)C)C(=O)NCC(N)=O)NC(=O)[C@H](CC(N)=O)NC(=O)[C@H](CCC(N)=O)NC1=O | inactive
COc1cc(C)c(/C=C/C(C)=C/C=C/C(C)=C/C(=O)O)c(C)c1C | inactive
NC(=O)OCC(O)COc1ccc(Cl)cc1 (stereo not given) | inactive
O=C(O)CO.[NH2-].[NH2-].[Pt+2] | inactive
CCC(C)[C@@H](N)C(=O)O (stereo not given in full) | inactive
CC(=O)Nc1ccc(OC(=O)c2ccccc2O)cc1 | inactive
CC[C@H](C)[C@H]1O[C@]2(CC[C@@H]1C)C[C@@H]1C[C@@H](C/C=C(\C)[C@@H](O[C@H]3C[C@H](OC)[C@@H](O[C@H]4C[C@H](OC)[C@@H](O)[C@H](C)O4)[C@H](C)O3)[C@@H](C)/C=C/C=C3\CO[C@@H]4[C@H](O)C(C)=C[C@@H](C(=O)O1)[C@]34O)O2 | inactive
C[C@@H]1C[C@H]2[C@@H]3CCC4=CC(=O)C=C[C@]4(C)[C@@]3(F)[C@@H](O)C[C@]2(C)[C@@]1(O)C(=O)COC(=O)c1cccc(S(=O)(=O)O)c1 | inactive
CCCCCCCCCCCCCCCCOCCOCCOCCOCCOCCOCCOCCOCCOCCOCCOCCOCCOCCOCCOCCOCCOCCOCCOCCOCCO | inactive
CCCCC(=O)O[C@H]1CC[C@H]2[C@@H]3CCc4cc(O)ccc4[C@H]3CC[C@]12C | inactive

Compound | Potency
CO[C@H]1C[C@@H]2CC[C@@H](C)[C@@](O)(O2)C(=O)C(=O)N2CCCC[C@H]2C(=O)O[C@H]([C@H](C)C[C@@H]2CC[C@@H](OC(=O)C(C)(CO)CO)[C@H](OC)C2)CC(=O)[C@H](C)/C=C(\C)[C@@H](O)[C@@H](OC)C(=O)[C@H](C)C[C@H](C)/C=C/C=C/C=C/1C | inactive
C[C@H](CCCC(C)(C)O)[C@H]1CC[C@H]2[C@@H]3CC=C4C[C@@H](O)CC[C@]4(C)[C@H]3CC[C@]12C | inactive
COc1ccc2cc([C@H](C)CO)ccc2c1 | inactive
O=C1NC(=O)[C@H]2[C@@H]1[C@@H]1C=C[C@H]2C1 | inactive
CC1=C[C@H](O)CC(C)(C)[C@H]1/C=C/C(C)=C/C=C/C(C)=C/C=C/C=C(C)/C=C/C=C(C)/C=C/C1=C(C)C[C@@H](O)CC1(C)C | inactive
CCOC(=O)C1=C[C@@H](OC(CC)CC)[C@H](NC(C)=O)[C@@H](N)C1 | inactive
CC(C)[C@@H](N)C(=O)O | inactive
Cc1cc(C(=O)NNCc2ccccc2)no1 | inactive
C[C@]12C=CC(=O)N[C@@H]1CC[C@@H]1[C@@H]2CC[C@]2(C)[C@@H](C(=O)Nc3cc(C(F)(F)F)ccc3C(F)(F)F)CC[C@@H]12 | inactive
CCN(CC)CCC(=O)N1c2ccccc2Sc2ccc(C(F)(F)F)cc21 | 6.31 µM (active)
CCCCCCCCCCCCCCCC(=O)OC[C@@H](O)[C@H]1OC[C@H](O)[C@H]1O | inactive
OC1OC[C@@H](O)[C@H](O)[C@@H]1O (stereo not given in full) | inactive
C=CCCCCCCCCC(=O)OC | inactive
O=C(O)CCC/C=C\C[C@@H]1[C@@H](/C=C/[C@@H](O)COc2cccc(C(F)(F)F)c2)[C@H](O)C[C@@H]1O | inactive
O=P(O)(O)OC[C@H](O)CO | inactive
NC(=O)OC[C@@H]1[C@H](NC(=O)/C(=N\OCC(=O)O)c2csc(N)n2)C(=O)N1S(=O)(=O)O | inactive
CNCC(O)c1ccc(OC(=O)C(C)(C)C)c(OC(=O)C(C)(C)C)c1 (stereo not given) | inactive
CCN(CC)CCOc1ccc(-c2nc3cc(Cl)ccc3s2)cc1 | 10 µM (active)
NS(=O)(=O)c1cc2c(cc1Cl)NC(Cc1ccccc1)NS2(=O)=O (stereo not given) | inactive
CCCCC/C=C\C/C=C\C/C=C\CCCCC(=O)O | inactive
